Only a selection was taken, and hits are over-represented in it overall.
RE007 growth inh: qHTS Assay for Inhibitors of the HIV-1 protein Vpr | S. pombe RE007 Vpr strain, BacTiter-Glo ATP luminescence, 24 h | Potency, µM (doses to about 92.2 µM), for the others: at the top dose activity change, negative = less growth, actives largely listed as inhibitors | 360,000 compounds, 0.21% hits; active means well fitted falling curve with a large enough effect; inconclusive means small, poorly fitted or top-dose-only effect; inactive means no such curve, though single readings can be large or run the other way; further: potency means the concentration at half of the fitted maximal effect; on the % scale 0 is the no-effect control and ±100 the full control effect; nearly all actives have a fitted effect of over 50% in size
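Fission yeast strain RE007, carrying one chromosomally integrated HIV-1 vpr copy, was seeded at OD 0.01 in PMG+AL medium with 23 nL pinned compound. After 24 h at 30 °C and 99% humidity, viability was read by BacTiter-Glo luminescence.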
LmPK inhibitor: qHTS Assay for Inhibitors of Leishmania Mexicana Pyruvate Kinase (LmPK); Q27686; purified LmPK, Kinase-Glo ATP luminescence, 1 h; Potency, µM (series often up to 57.5 µM), inactives show at the highest dose activity change, negative = inhibition, most hits filed as inhibitors; 290,000 compounds, 0.37% hits; AID 1721, 2009; further: potency means the concentration at half of the fitted maximal effect; on the % scale 0 is the no-effect control and ±100 the full control effect
Target sequence (Q27686 whole entry, looked up): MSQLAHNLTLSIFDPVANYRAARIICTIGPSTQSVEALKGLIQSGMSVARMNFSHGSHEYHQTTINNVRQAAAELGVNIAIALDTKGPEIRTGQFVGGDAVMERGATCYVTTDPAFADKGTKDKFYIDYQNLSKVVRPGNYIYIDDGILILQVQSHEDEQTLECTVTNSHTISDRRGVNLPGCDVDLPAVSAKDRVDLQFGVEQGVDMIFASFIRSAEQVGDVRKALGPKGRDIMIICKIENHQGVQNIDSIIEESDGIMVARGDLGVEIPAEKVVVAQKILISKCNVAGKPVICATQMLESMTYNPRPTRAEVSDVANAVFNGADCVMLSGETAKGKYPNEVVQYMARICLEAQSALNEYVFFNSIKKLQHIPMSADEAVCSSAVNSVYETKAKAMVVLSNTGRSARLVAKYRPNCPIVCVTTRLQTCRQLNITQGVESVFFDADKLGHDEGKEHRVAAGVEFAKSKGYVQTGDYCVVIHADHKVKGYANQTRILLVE
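Pyruvate kinase activity monitored as ATP production (luciferase luminescence). Conditions: 0.1 nM enzyme, 0.5 mM PEP, 0.1 mM ADP, 1 h, RT; normalized against uninhibited and no-enzyme wells.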
Giardia FBPA inh: qHTS Assay for Inhibitors of Fructose-1,6-bisphosphate Aldolase from Giardia Lamblia | 290,000 compounds, 0.71% hits | A8B2U2 | Potency, µM (highest dose often 59.6 µM), inactives show top-dose activity, negative = inhibition, usual class: inhibitors | purified Giardia FBPA; further: potency means the concentration at half of the fitted maximal effect; on the % scale 0 is the no-effect control and ±100 the full control effect; nearly all actives have a fitted effect of over 55% in size
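Giardia FBPA (40 nM reagent) was preincubated 10 min at RT with compound (up to 57.5 uM final), then substrate plus GAPDH/TPI/NAD/arsenate coupling system with diaphorase/resazurin was added; resorufin fluorescence (525/598 nm) was read after 20 min.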
Tb PYK inh: qHTS of Trypanosoma Brucei Inhibitors. TbPYK enzyme, Kinase-Glo Plus ATP luminescence, 45 min. 410,000 compounds, 0.12% hits. Potency, µM (doses to about 76.8 µM), for inactives: at the top dose activity, negative = inhibition, actives largely listed as inhibitors. AID 624173, 2012. pyruvate kinase (Trypanosoma brucei), Q57TT1; further: potency means the concentration at half of the fitted maximal effect; on the % scale 0 is the no-effect control and ±100 the full control effect; nearly all actives have a fitted effect of over 50% in size
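Glycolytic pyruvate kinase of T. brucei was incubated with substrate, test compound and 130 uM ADP for 45 minutes at room temperature. Luminescent Kinase-Glo Plus signal was measured after 10 minutes.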
Cycloheximide cs: Cycloheximide Counterscreen for Small Molecule Inhibitors of Shiga Toxin | max response, % | 300,000 compounds, 12% hits | cell reporter, cycloheximide protein synthesis inhibition counterscreen; in the data active means max response mostly above about 13%, no sharp cut-off; inactive means mostly below about 14%; further: read at 38.3 µM for the half of the compounds with a filed dose; 0% is about no effect
Shiga inhibitor: A qHTS for Small Molecule Inhibitors of Shiga Toxin | inhibition, % at 38.7 µM | Vero cells, Shiga toxin protein synthesis inhibition reporter | 290,000 compounds, 9.2% hits; in the data active means inhibition mostly above about 28%, no sharp cut-off; inactive means mostly below about 43%; further: 0% is about no effect
Starred values were filed as active, the others as inactive; ? = inconclusive; . = not tested or not shown; + = active, no number; [ ] = remark or other dose. Unless noted, the call rests on the fitted dose curve; in most records, active means well fitted curve in the direction sought with a large enough effect; inconclusive means small, poorly fitted or top-dose-only effect, or another doubt; inactive means no such curve, though single readings can be large; an effect the other way counts as inactive or inconclusive.

SMILES	RE007 growth inh	LmPK inhibitor	Giardia FBPA inh	Tb PYK inh	Cycloheximide cs	Shiga inhibitor
Cc1cccc(NC(=S)NNC(=O)c2nn(C)cc2Cl)c1	12%	2%	5%	-17%	25*	34
CCCc1cc(C(=O)NNC(=S)Nc2cccc(C)c2)cs1	4%	-11%	24%	3%	31*	40*
CSc1cccc(NC(=O)C2CCN(c3ncnc4c3nc3n4CCCCC3)CC2)c1	.	.	.	-16%	.	.
O=C(Cc1ccccc1)Nc1ccc(NC(=O)c2ccc(Br)cc2)cc1	27%	-1%	17%	-3%	-2	.
CCCn1c(-c2ccc(F)cc2)nc2c(N3CCN(CCC(=O)OCC)CC3)nc(C)nc21	.	.	-1%	.	.	.
CCOc1ccc(-c2nonc2NC(=O)COc2ccccc2)cc1	.	.	.	-1%	.	.
COc1cccc(Nc2nc(-c3sc(NC(=O)c4ccco4)nc3C)cs2)c1	20%	-11%	-13%	2%	7	34
O=C(CSc1cccc[n+]1[O-])Nc1cc2c(cc1Cl)C(=O)c1ccccc1C2=O	?	1%	-3%	-14%	26*	82*
Cc1cccc(N/C=C/C(=O)c2cccs2)c1C	-15%	16µM*	-4%	-12%	49*	74*
O=C(/C=C/c1cccs1)Nc1ccc(N2CCOCC2)c(S(=O)(=O)Nc2ccccc2Cl)c1	13%	0%	0%	-9%	21*	61*
CC(C)(C)CN1CCN(CC#Cc2ccccc2)CC1CCO (stereo not drawn)	-12%	-3%	-12%	1%	17*	34
CCn1c2ccccc2c2cc(/C=N/NC(=O)c3ccc(O)cc3)ccc21	2%	2%	-11%	-11%	26*	+
Cc1ccc(NC(=O)CSCc2ccc(F)cc2)cc1	-10%	0%	-2%	0%	51*	76*
O=C(/C=C/c1cccc(Cl)c1)NCCc1ccccc1	9%	5%	-1%	-4%	65*	107*
CSc1cccc(NC(=O)Cn2c(=O)n(Cc3ccccc3)c(=O)c3sc4ccccc4c32)c1	.	.	.	0%	.	.
Cc1oncc1-c1csc(-c2ccccc2)n1	7%	0%	6%	-4%	51*	64*
CCc1ccc(NC(=O)CC2C(=O)N(c3ccc(F)cc3)C(=O)N2Cc2ccc(F)cc2)cc1 (stereo not drawn)	.	.	.	1%	.	.
O=C(Cc1cccs1)NC1CC(=O)N(c2cccc(F)c2)C1 (stereo not drawn)	.	.	.	-12%	.	.
O=C(Nc1ccc(CN2CCCCC2)cc1)c1cc(Br)ccc1Cl	-4%	0%	4%	3%	-1	6
CCC1(C)Cc2c(sc3nc(SCC(=O)O)[nH]c(=O)c23)CO1 (stereo not drawn)	-10%	18µM*	3%	?	-4	11
Cc1ccc(/C=N/n2c(C)nnc2C)s1	-1%	1%	2%	-6%	-2	15
O=C(NCC1CCCCC1)c1ccc([N+](=O)[O-])cc1	13%	5%	5%	0%	12	16
COc1ccc(/C=C2\CCC(C3CCCC3)C2=O)cc1Cn1cccn1 (stereo not drawn)	-8%	3%	-12%	-2%	1	3
COc1ccccc1NC(C)C(=O)N/N=C/c1ccccc1OCc1cccc(Br)c1 (stereo not drawn)	-1%	5%	-2%	5%	5	30
COc1ccccc1-c1noc(CCC(=O)Nc2ccccc2Cl)n1	-8%	-10%	0%	-5%	19*	-10
SMILES	RE007 growth inh	LmPK inhibitor	Giardia FBPA inh	Tb PYK inh	Cycloheximide cs	Shiga inhibitor
O=C(Nc1ccccc1)Nc1cccc(NC(=O)Nc2ccccc2)c1F	2%	1%	0%	4%	18*	47
COc1cccc(CNC(=O)c2cc(S(=O)(=O)N3CCCCCC3)cn2C)c1	.	.	.	6%	.	.
CNC(=O)C1(C(F)(F)F)C/C(=C\Cc2ccccc2)CCCO1 (stereo not drawn)	.	.	5%	.	2	0
O=C(NCc1ccc2c(c1)OCO2)c1nc(S(=O)(=O)Cc2ccccc2F)ncc1Cl	2%	-3%	-2%	0%	26*	26
COc1cc(SC)ccc1C(=O)NC1CCCCC1	-15%	-1%	?	0%	36*	51
COc1ccc2c3c1OC1C[C@@H](O)C=C[C@@]31CCN(C)C2 (stereo partly drawn)	.	.	0%	.	.	.
CCc1ccccc1S(=O)(=O)Cc1ccc(C(=O)NCCc2ccc(Cl)cc2)o1	.	.	.	-2%	.	.
C/C(=N\Nc1ccc2nncn2n1)c1ccc(Cl)s1	-4%	1%	0%	1%	-1	-5
OCCNc1nc2ccccc2nc1NCCO	-5%	1%	-3%	-11%	1	29
CSc1ncc(C(=O)Nc2ccc(Br)cn2)c(C)n1	-9%	6%	3%	4%	23*	56*
CCc1ccc(N2CSC3=C(C#N)C(c4cccs4)CC(=O)N3C2)cc1 (stereo not drawn)	-8%	-11%	?	?	15*	35
CC(C)Oc1ccc(CNC(=O)c2ccc3c(c2)N(C)C(=O)C2CCCCN32)cc1 (stereo not drawn)	.	.	.	5%	.	.
O=Nc1c(-c2c(O)[nH]c3cc(Br)ccc23)[nH]c2ccccc12	8%[18.4 µM]	-28%	-30%	-7%	30*	30*
Cc1ccc(C)c(OCC(=O)Nc2cc(C)on2)c1	2%	-7%	1%	2%	22*	46
CCOC(=O)C1=C(Cc2ccc(Cl)cc2)C(=O)c2ccccc2C1=O	35µM*	?	2.5µM*	?	12	40
O=C1C=CC(=O)N1c1cccc(-c2ccccc2)c1	2.5µM*	?	-7%	5µM*	16	20
COc1ccc(C2NC(=O)N(C)C3=C2C(=O)N(c2ccccc2)C3)cc1 (stereo not drawn)	.	.	.	2%	.	.
O=C(CCNC(=O)c1ccccc1Cl)Nc1nc2ccccc2s1	2%	-1%	0%	-9%	37*	143*
COc1cccc(-c2nnc(SCC(=O)N(C)c3ccccc3)o2)c1	.	.	.	-8%	.	.
Cc1ccc(NC(=O)C2CCN(C(=O)[C@@H]3Cc4ccccc4CN3)CC2)cc1	-2%	5%	-12%	-2%	24*	63*
O=[N+]([O-])c1ccc2nc(-[n+]3c(-c4ccccc4)cc(-c4ccccc4)cc3-c3ccccc3)[nH]c2c1	3%	1%	-16%	-3%	-3	-4
N[C@@H](C(=O)O)[C@H](CC(=O)O)c1ccc(Cl)cc1	.	.	4%	.	.	.
Cc1cccc(N/C=C/c2onc(C)c2[N+](=O)[O-])c1	-4%	-4%	0%	?	31*	89*
CC(C)c1ccc(-n2c(O)c(/C=N/NC(=O)c3ccncc3)c(=O)[nH]c2=O)cc1	5%	-1%	-19%	-4%	-3	-4
COc1ccccc1NC(=O)CSc1nnc2ccccn12	-3%	.	.	0%	.	.

Source: PubChem (National Center for Advancing Translational Sciences (NCATS))
